Test results taken from PubChem BioAssay.
The source made the active and inactive calls.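 Rule for the calls, unless noted: active = membrane potential signal rise above negative control mean plus 3 SD in both duplicates, also active in the earlier TRPC4 screen; inactive = the rest.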

What follows are compounds tested against Short transient receptor potential channel 6 (Mus musculus) (UniProt Q61143) (assay: TRPC6 opening by TRPC4 activator hits – cell-based, HEK293, membrane potential dye, duplicate, selectivity assay for TRPC4 activator project, confirmation (AID 434950)). Details: HEK293 TRPC6, membrane potential fluorescence, at 10 µM; activation: hits give high values; outcome: activation.
Short transient receptor potential channel 6 (Mus musculus), sequence (Q61143 whole entry, looked up): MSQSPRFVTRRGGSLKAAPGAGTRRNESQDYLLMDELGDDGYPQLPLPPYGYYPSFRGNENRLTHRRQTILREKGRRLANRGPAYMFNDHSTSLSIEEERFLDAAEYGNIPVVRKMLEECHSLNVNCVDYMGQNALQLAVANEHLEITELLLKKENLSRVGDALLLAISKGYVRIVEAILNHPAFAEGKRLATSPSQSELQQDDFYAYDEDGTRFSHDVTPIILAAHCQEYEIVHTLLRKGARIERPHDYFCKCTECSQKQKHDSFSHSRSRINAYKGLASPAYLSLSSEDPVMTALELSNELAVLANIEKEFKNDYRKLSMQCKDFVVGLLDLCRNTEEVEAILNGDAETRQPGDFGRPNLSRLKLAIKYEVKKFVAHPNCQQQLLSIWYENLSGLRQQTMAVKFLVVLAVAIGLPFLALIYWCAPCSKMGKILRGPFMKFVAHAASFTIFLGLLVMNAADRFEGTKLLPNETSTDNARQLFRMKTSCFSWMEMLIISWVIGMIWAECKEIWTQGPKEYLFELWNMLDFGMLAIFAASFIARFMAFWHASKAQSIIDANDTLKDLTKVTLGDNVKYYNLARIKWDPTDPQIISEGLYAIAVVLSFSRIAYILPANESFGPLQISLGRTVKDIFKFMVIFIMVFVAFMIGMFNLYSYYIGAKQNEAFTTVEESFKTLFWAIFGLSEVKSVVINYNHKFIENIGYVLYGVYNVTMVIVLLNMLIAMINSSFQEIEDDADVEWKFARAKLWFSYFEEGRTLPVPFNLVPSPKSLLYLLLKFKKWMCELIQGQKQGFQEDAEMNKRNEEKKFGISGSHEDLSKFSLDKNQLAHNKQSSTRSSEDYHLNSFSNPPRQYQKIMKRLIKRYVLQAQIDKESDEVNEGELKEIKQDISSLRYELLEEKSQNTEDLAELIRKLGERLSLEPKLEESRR

outcome, inactive:
CCC(O)(c1ccc(OC)cc1)C(CN1CCOCC1)c1ccccc1 (stereo not given), COc1ccc(Nc2cc(C)nc3ccc(OC)cc23)cc1, Cc1ccc(C(C)(C)C)cc1S(=O)(=O)Nc1nc2ccccc2nc1Cl, CN(C)C(CNC(=O)c1ccccc1OCc1ccc(Cl)cc1)c1ccco1 (stereo not given), COc1ccc(-c2csc(NC(=O)Cc3cccc4ccccc34)c2C(=O)O)cc1, CC1CCN(C(C)C(=O)Nc2ccccc2-c2ccccc2)CC1 (stereo not given), O=c1c2ccccc2nc(SCc2ccccc2)n1CC1CCCO1 (stereo not given), CC(=O)Nc1cccc(C(=O)NCC2(N3CCCCC3)CCCCC2)c1, Cc1ccn2cc(CCNC(=O)c3ccc(Br)o3)nc2c1, CCOc1ccc2ccccc2c1CNCCc1ccc(S(N)(=O)=O)cc1, CCc1cccc(OCC(=O)Nc2ccc(C(=O)O)cc2NC(=O)COc2cccc(CC)c2)c1, COc1ccc(CN2CCN(C(=O)c3ccc(F)cc3)CC2)c(OC)c1, CCOc1ccc(Br)cc1/C=N/O, CCC1CCCCN1Cc1nc2c(c(=O)n(C)c(=O)n2C)n1Cc1ccccc1 (stereo not given), O=C(c1ccc2c(c1)OCO2)C1CCCN(Cc2ccccc2OC(F)F)C1 (stereo not given), O=C(Nc1ccccc1N1CCN(C(=O)c2ccccc2)CC1)c1ccc(Br)o1, Cc1ccc(C(=O)C2=C(O)C(=O)N(Cc3cccnc3)C2c2ccc(Cl)c(Cl)c2)o1 (stereo not given), Cc1cccc(CCN(C(=O)c2snc(C(N)=O)c2N)C(C(=O)NCC2CCCO2)c2ccc(F)cc2)c1 (stereo not given), Cc1ccc(NC(=O)c2cc(N3C(=O)C=CC3=O)ccc2N2CCOCC2)cc1, Fc1ccccc1Sc1ccccc1CNC1=NCCN1, CC(C)C(NC(=O)c1ccc(C(C)(C)C)cc1)C(=O)NCC(c1ccccc1)N(C)C (stereo not given), COCCn1c(SCC(=O)c2ccccc2)nc2ccccc2c1=O, COc1ccc(SC[C@H](Cc2ccccc2)N2CCN(C)CCC2=O)cc1, O=C(CCCSc1nc2ccccc2[nH]1)NCc1ccccc1Cl, CCOC(=O)C1(Cc2ccccc2)CCN(CC2CC=CCC2)CC1 (stereo not given), CCn1c(NCc2c[nH]c3ccccc23)nc2ccccc21, COc1ccc(C(CNC(=O)c2oc3ccc(F)cc3c2C)N2CCCCC2)cc1 (stereo not given), CCC(=O)N1CCc2cc(S(=O)(=O)NCCN3CCCCC3CC)ccc21 (stereo not given), Nc1cc(N2CCCCC2)c([N+](=O)[O-])cc1Cl, Cc1c(CCOC(=O)c2cccc([N+](=O)[O-])c2)sc[n+]1CC(=O)c1ccccc1, CCOc1cc(CNCCCN2CCOCC2)cc(Br)c1OCc1ccccc1Cl, Cc1ccc(Sc2ccc(CO)cc2[N+](=O)[O-])cc1, Cc1ccc(Cn2c(Cc3ccccc3)nc3ccccc32)cc1, CC1CCc2c(sc(/N=C/N(C)C)c2C#N)C1 (stereo not given), COc1ccccc1N1CCN(CC(C)N(C(=O)C2CCCCC2)c2ccccn2)CC1 (stereo not given), CCN(CC)c1ncnc2scc(C3COc4ccccc4O3)c12 (stereo not given), COc1ccc(Sc2nc(-c3ccccc3)ncc2C(=O)O)cc1, Cc1cccc(CN2CCCC(C(=O)Nc3ccccc3Oc3cccnc3)C2)c1 (stereo not given), Cn1nnnc1SCCNCc1ccccc1OCc1ccc(Cl)cc1, O=C(C[n+]1cccc(CNC(=O)c2ccc(OC(F)F)cc2)c1)Nc1ccc(SC(F)F)cc1

These compounds were tested against Short transient receptor potential channel 6 (Mus musculus) (UniProt Q61143) (assay: positive modulators of mouse TRPC6 channel – HEK293 cells, membrane potential dye, duplicate, selectivity assay for TRPC4 potentiator project, confirmation (AID 434952;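 active = compound raising the membrane signal above positive-control mean plus 3 SD in both repeats, and a primary screen hit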)). Details: HEK293 TRPC6, membrane potential dye fluorescence, at 10 µM, maximal acetylcholine added after compound.

outcome, inactive:
CCC(O)(c1ccc(OC)cc1)C(CN1CCOCC1)c1ccccc1 (stereo not given), COc1ccc(Nc2cc(C)nc3ccc(OC)cc23)cc1, Cc1ccc(C(C)(C)C)cc1S(=O)(=O)Nc1nc2ccccc2nc1Cl, CN(C)C(CNC(=O)c1ccccc1OCc1ccc(Cl)cc1)c1ccco1 (stereo not given), COc1ccc(-c2csc(NC(=O)Cc3cccc4ccccc34)c2C(=O)O)cc1, CC1CCN(C(C)C(=O)Nc2ccccc2-c2ccccc2)CC1 (stereo not given), O=c1c2ccccc2nc(SCc2ccccc2)n1CC1CCCO1 (stereo not given), CC(=O)Nc1cccc(C(=O)NCC2(N3CCCCC3)CCCCC2)c1, Cc1ccn2cc(CCNC(=O)c3ccc(Br)o3)nc2c1, CCOc1ccc2ccccc2c1CNCCc1ccc(S(N)(=O)=O)cc1, CCc1cccc(OCC(=O)Nc2ccc(C(=O)O)cc2NC(=O)COc2cccc(CC)c2)c1, COc1ccc(CN2CCN(C(=O)c3ccc(F)cc3)CC2)c(OC)c1, CCOc1ccc(Br)cc1/C=N/O, CCC1CCCCN1Cc1nc2c(c(=O)n(C)c(=O)n2C)n1Cc1ccccc1 (stereo not given), O=C(c1ccc2c(c1)OCO2)C1CCCN(Cc2ccccc2OC(F)F)C1 (stereo not given), O=C(Nc1ccccc1N1CCN(C(=O)c2ccccc2)CC1)c1ccc(Br)o1, Cc1ccc(C(=O)C2=C(O)C(=O)N(Cc3cccnc3)C2c2ccc(Cl)c(Cl)c2)o1 (stereo not given), Cc1cccc(CCN(C(=O)c2snc(C(N)=O)c2N)C(C(=O)NCC2CCCO2)c2ccc(F)cc2)c1 (stereo not given), Cc1ccc(NC(=O)c2cc(N3C(=O)C=CC3=O)ccc2N2CCOCC2)cc1, Fc1ccccc1Sc1ccccc1CNC1=NCCN1, CC(C)C(NC(=O)c1ccc(C(C)(C)C)cc1)C(=O)NCC(c1ccccc1)N(C)C (stereo not given), COCCn1c(SCC(=O)c2ccccc2)nc2ccccc2c1=O, COc1ccc(SC[C@H](Cc2ccccc2)N2CCN(C)CCC2=O)cc1, O=C(CCCSc1nc2ccccc2[nH]1)NCc1ccccc1Cl, CCOC(=O)C1(Cc2ccccc2)CCN(CC2CC=CCC2)CC1 (stereo not given), CCn1c(NCc2c[nH]c3ccccc23)nc2ccccc21, COc1ccc(C(CNC(=O)c2oc3ccc(F)cc3c2C)N2CCCCC2)cc1 (stereo not given), CCC(=O)N1CCc2cc(S(=O)(=O)NCCN3CCCCC3CC)ccc21 (stereo not given), Nc1cc(N2CCCCC2)c([N+](=O)[O-])cc1Cl, Cc1c(CCOC(=O)c2cccc([N+](=O)[O-])c2)sc[n+]1CC(=O)c1ccccc1, CCOc1cc(CNCCCN2CCOCC2)cc(Br)c1OCc1ccccc1Cl, Cc1ccc(Sc2ccc(CO)cc2[N+](=O)[O-])cc1, Cc1ccc(Cn2c(Cc3ccccc3)nc3ccccc32)cc1, CC1CCc2c(sc(/N=C/N(C)C)c2C#N)C1 (stereo not given), COc1ccccc1N1CCN(CC(C)N(C(=O)C2CCCCC2)c2ccccn2)CC1 (stereo not given), CCN(CC)c1ncnc2scc(C3COc4ccccc4O3)c12 (stereo not given), COc1ccc(Sc2nc(-c3ccccc3)ncc2C(=O)O)cc1, Cc1cccc(CN2CCCC(C(=O)Nc3ccccc3Oc3cccnc3)C2)c1 (stereo not given), Cn1nnnc1SCCNCc1ccccc1OCc1ccc(Cl)cc1, O=C(C[n+]1cccc(CNC(=O)c2ccc(OC(F)F)cc2)c1)Nc1ccc(SC(F)F)cc1
